# Assay outcomes (PubChem)
# SMN2 splice enh: increases expression of the SMN2 splice variant; HEK293 SMN2-luciferase splicing reporter, luminescence, 30-36 h; AID 1458; actives 2.8% (n = 210,000); Potency, µM (highest dose often 46.1 µM), inactives show top-dose activity change, positive = activation, usual class: activators; note: % of control where 0% means no effect; nearly all actives have a fitted effect of over 55% in size
#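 HEK293 cells carry an SMN2 minigene-luciferase reporter in which exon 7 inclusion puts luciferase in frame. Cells were seeded at 2000 cells/well, attached for 10-12 hours, then exposed to compounds for 30-36 hours at 37C before ONE-Glo luminescence.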
# ELG1 DNA repair: blocks ELG1-dependent DNA repair in HEK293T cells; HEK293T ELG1-luciferase reporter, luminescence, 16 h; DNA damage induced by 5-fluorouridine; Potency, µM (doses to about 46.1 µM), without a hit: top-dose activity change, negative = inhibition, actives largely listed as inhibitors; actives 2.3% (n = 330,000); note: % is set by controls: 0 for no effect and ±100 for the full control effect; nearly all actives have a fitted effect of over 55% in size
#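 DMSO vehicle served as the neutral condition. Each well held 2,000 cells given 5-fluorouridine plus compound; after 16 hr at 37 °C/5% CO2, ONE-Glo was added and luciferase measured 30 min later.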
# ELG1 genotoxic: genotoxicity induction in ELG1-luciferase HEK293T cells; HEK293T ELG1-luciferase reporter, luminescence, 16 h; Potency, µM (highest dose often 46 µM), for the others: at the highest dose activity change, positive = activation, usual class: activators; actives 1.3% (n = 330,000); note: % of control where 0% means no effect; nearly all actives have a fitted effect of over 60% in size
#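 Cells (2,000/well) expressing the ELG1-luciferase fusion are dosed by pin tool and kept 16 hr at 37 °C, 5% CO2. Signal comes from ONE-Glo luciferase reagent after 30 min at room temperature.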
# FLuc counter: firefly luciferase modulation, counter-screen for miR-21 project | actives 6.9% (n = 360,000) | AID 588342 | P08659 | Potency, µM (series often up to 57.5 µM), inactives show top-dose activity change, negative = inhibition, most hits filed as inhibitors | purified FLuc, Km substrates, luminescence inhibition;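 note: plate controls were vehicle for no effect and reference inhibitor for full effect; nearly all actives have a fitted effect of over 55% in size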
# Target sequence (P08659 whole entry, looked up): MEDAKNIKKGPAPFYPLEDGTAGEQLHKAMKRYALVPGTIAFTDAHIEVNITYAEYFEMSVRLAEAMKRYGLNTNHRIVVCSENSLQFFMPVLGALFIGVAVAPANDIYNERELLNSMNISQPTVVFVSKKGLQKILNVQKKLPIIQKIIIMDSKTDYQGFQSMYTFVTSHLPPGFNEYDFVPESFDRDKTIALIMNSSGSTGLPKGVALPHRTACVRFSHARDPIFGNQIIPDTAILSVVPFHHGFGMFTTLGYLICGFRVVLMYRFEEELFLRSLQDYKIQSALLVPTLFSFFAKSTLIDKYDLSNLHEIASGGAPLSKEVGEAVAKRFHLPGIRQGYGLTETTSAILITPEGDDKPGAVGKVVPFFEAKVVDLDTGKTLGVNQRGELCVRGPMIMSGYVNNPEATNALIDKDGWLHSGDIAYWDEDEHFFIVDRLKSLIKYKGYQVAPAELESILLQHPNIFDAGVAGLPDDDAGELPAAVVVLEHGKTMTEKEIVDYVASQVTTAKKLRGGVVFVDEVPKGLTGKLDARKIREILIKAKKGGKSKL
#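 Biochemical qHTS of compounds, final roughly 60 µM downward over six points, against 10 nM purified firefly luciferase using Km concentrations of substrates (10 uM D-luciferin, 10 uM ATP) in Tris acetate pH 7.5 buffer; luminescence output.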
# NPC1 prom act: activates the NPC1 promoter; actives 2.4% (n = 320,000); AID 485313; Huh7 NPC1 promoter luciferase reporter, 24 h; Potency, µM (titrated, usually from 9.22 µM), for the others: at the highest dose activation, actives largely listed as activators; note: % of control where 0% means no effect; nearly all actives have a fitted effect of over 60% in size
#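 Huh7 cells stably carrying NPC1 promoter–luciferase, plated in Opti-MEM with 10% FBS for 2 h, were exposed to compound in DMSO for 24 h at 37 °C; luciferase reagent was added for 10 min and luminescence read.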
# Rab9 promoter act: activators of Rab9 promoter; Huh7 Rab9 promoter-luciferase reporter, luminescence, 24 h; Potency, µM (series often up to 9.22 µM), for the others: at the highest dose activation, negative = inhibition, usual class: activators; actives 2.8% (n = 320,000); note: % of control where 0% means no effect; nearly all actives have a fitted effect of over 60% in size
#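 Huh7 cells stably carrying Rab9 promoter–luciferase reporter, plated 1500 cells/well, compound added after 2 h and incubated 24 h at 37 °C; luciferase luminescence then read after 10 min with detection reagent.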
# Numbers without * were called inactive; ? = inconclusive; / = no result given. Compounds with a hit are over-represented: about 9.2% of the library has one in this group of screens. Calls come from the whole dose curve; as a rule, active = well fitted curve in the direction sought with a large enough effect; inconclusive = small, poorly fitted or top-dose-only effect, or another doubt; inactive = no such curve, though single readings can be large; an effect the other way counts as inactive or inconclusive. Potency is the fitted concentration of half-maximal effect.
SMILES,SMN2 splice enh,ELG1 DNA repair,ELG1 genotoxic,FLuc counter,NPC1 prom act,Rab9 promoter act
N#C/C(=C\c1ccc(OC(=O)c2cccs2)cc1)c1nc2ccccc2[nH]1,11µM*,?,?,?,18%,17%
CC(C)[C@@H](CC(=O)N[C@@H]1CCCC[C@H]1C(=O)N[C@H](CC(=O)N[C@@H](CCC(=O)O)CC(=O)O)Cc1ccccc1)NC(=O)C[C@H](Cc1c[nH]c2ccccc12)NC(=O)[C@@H]1CCCC[C@H]1N,-3%,/,/,/,/,/
CCOc1cc(/C=C2\CN(CC)C/C(=C\c3ccc(O)c(OCC)c3)C2=O)ccc1O,/,?,-12%,-13%,-29%,-20%
CCc1cccc(CC)c1NC(=O)CCCSc1nc2ccccc2s1,/,?,-5%,-1%,-1%,-3%
C=CCN(C(=O)c1csnn1)C(C(=O)NCc1ccccc1)c1c(F)cccc1Cl (stereo unspecified),/,-5%,-1%,1%,1%,7%
CCOC(=O)c1cnc2c(-c3ccccc3)cnn2c1C,11µM*,?,8.2µM*,1.9µM*,2.5µM*,1.6µM*
O=c1/c(=C\c2cccn2-c2ccccc2)sc2nc3ccccc3n12,/,?,4.6µM*,?,?,2.5µM*
O=C(COC(=O)c1cc(-c2ccncc2)nc2ccccc12)Nc1ccc2c(c1)OCO2,10%,6%,1%,2%,-5%,-5%
NC(=S)N/N=C/c1ccc(-c2ccc(SC(F)F)cc2)o1,/,?,-4%,24µM*,0%,0%
CCOc1ccc(NC(=O)c2ccc3c(SCC(=O)O)c4c(nc3c2)CCCC4)cc1,5%,9%,1%,17µM*,0%,-3%
COc1ccccc1-c1noc(-c2cc(OC)c(OC)c(OC)c2)n1,17%,12µM*,0%,-20%,0%,-6%
O=C(NCc1ccc(N2CCCC2=O)cc1)C1CCC(=O)N(Cc2ccccc2F)C1 (stereo unspecified),/,-7%,-4%,4%,0%,-1%
CCn1cc(Cl)c(C(=O)Nc2cc(C(=O)OC)cc(C(=O)OC)c2)n1,-9%,?,1%,1%,0%,5%
COc1ccc(CNC(=O)C(c2cccs2)N(Cc2ccco2)C(=O)Cc2cccs2)cc1 (stereo unspecified),-16%,15µM*,-11%,-4%,-1%,-1%
COc1cccc(C(=O)Nc2nc(-c3ccc4c(c3)OCO4)cs2)c1,-18%,13%,15%,17µM*,4%,-4%
COC(=O)C1CCCCN1C(=O)c1cc(COc2cccc3cnccc23)on1 (stereo unspecified),/,1.5µM*,-11%,-3%,-26%,-31%
Cc1nc(S/C(=C/c2ccc(-c3ccc(Cl)cc3)o2)C(=O)O)n[nH]1,-36%,0%,6%,8.5µM*,13%,-1%
COc1ccc(-c2cc(-c3ccc(F)cc3)nc3c2COc2ccc(F)cc2-3)cc1,6%,/,/,-6%,/,/
O=C(COC(=O)c1cc([N+](=O)[O-])ccc1N1CCOCC1)Nc1cc(F)ccc1F,/,23µM*,2%,1%,-10%,1%
CCOc1ccc2ncc(S(=O)(=O)c3ccccc3)c(N3CCN(c4ccc(OC)cc4)CC3)c2c1,-10%,18µM*,-7%,-3%,1%,0%
Cc1cccc(OCC(=O)Nc2ccc(-c3nc4ccccc4o3)cc2)c1C,?,/,/,1%,/,/
Cc1ccccc1OCCCCn1cnc2ccccc21,-91%,?,-5%,19µM*,-9%,-19%
CCN(Cc1ccccc1)C(=O)c1ccc(C(=O)N(CC)Cc2ccccc2)cc1,/,-3%,-4%,8%,-11%,-7%
Cc1cc(C)cc(NC(=O)C(c2ccccc2)N2CCN(CC(=O)NC3CC3)CC2)c1 (stereo unspecified),/,-3%,0%,-11%,3%,-4%
Cc1cccc(OCc2nnc(NC(=O)c3cccs3)s2)c1,-20%,-2%,3%,5%,-2%,-1%
Cc1nc(Nc2ccccc2)sc1-c1ccccc1,/,?,?,0.34µM*,1.3µM*,0.4µM*
C=CCN(CC=C)S(=O)(=O)c1ccc(C(=O)Nc2nnc(CSC)o2)cc1,-22%,18µM*,-18%,-19%,-2%,-3%
Cc1nc2cc(NC(=O)N3c4ccccc4CC3C)ccc2o1 (stereo unspecified),11µM*,?,3.3µM*,6µM*,0.79µM*,0.89µM*
CCOC(=O)c1ccccc1NC(=O)N(C(C)C)C1CCN(C(C)=O)CC1,/,/,/,-1%,/,/
